# Source: paper PMC7862700, “An all-to-all approach to the identification of sequence-specific readers for epigenetic DNA modifications on cytosine”
# Assays:
# Test in all cases: DAPPL (digital affinity profiling via proximity ligation, sequencing); 10 mM Tris-HCl pH 7.5, 50 mM NaCl, 1 mM DTT, 4% glycerol, room temperature, 30 min; GST-TFs on glutathione beads, 16-mer random dsDNA library, 0.1% formaldehyde crosslink after washing; high values mean tight binding
# [1] = target: T1, FLI1 (Homo sapiens, UniProt Q01543 1-452); conditions: protein: recombinant; tags: N-terminal GST; dsDNA, one strand shown
# T1 sequence: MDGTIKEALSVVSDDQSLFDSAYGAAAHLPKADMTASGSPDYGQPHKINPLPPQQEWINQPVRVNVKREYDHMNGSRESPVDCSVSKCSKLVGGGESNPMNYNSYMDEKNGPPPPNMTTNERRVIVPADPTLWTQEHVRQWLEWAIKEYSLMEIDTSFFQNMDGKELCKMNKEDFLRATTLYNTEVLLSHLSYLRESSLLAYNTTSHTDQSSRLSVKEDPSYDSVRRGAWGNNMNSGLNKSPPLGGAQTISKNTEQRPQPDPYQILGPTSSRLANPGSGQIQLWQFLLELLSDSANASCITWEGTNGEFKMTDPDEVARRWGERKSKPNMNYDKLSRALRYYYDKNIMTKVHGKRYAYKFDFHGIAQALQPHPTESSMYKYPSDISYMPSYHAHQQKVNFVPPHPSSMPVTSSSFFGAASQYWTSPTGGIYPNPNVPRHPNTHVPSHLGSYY
# Method in brief: (§1)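 A tag-only sample was pooled with DNA-barcoded human transcription factors that had been expressed in yeast as GST fusions and captured on glutathione beads. The pools were incubated for 30 min at room temperature with 200 nmole of a random double-stranded 16-mer DNA library in Tris/NaCl/DTT/glycerol buffer, then washed, crosslinked with 0.1% formaldehyde, proximity-ligated (BsaI/T4 ligase, 1 h, 37 °C), PCR-amplified and sequenced on an Illumina NextSeq500. Binding signal is each hexamer's read frequency for a factor divided by its frequency for the tag-only sample.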
# [2] = target: T2, ELK1 (Homo sapiens, UniProt P19419 1-428); conditions: protein: recombinant; tags: N-terminal GST; dsDNA, one strand shown
# T2 sequence: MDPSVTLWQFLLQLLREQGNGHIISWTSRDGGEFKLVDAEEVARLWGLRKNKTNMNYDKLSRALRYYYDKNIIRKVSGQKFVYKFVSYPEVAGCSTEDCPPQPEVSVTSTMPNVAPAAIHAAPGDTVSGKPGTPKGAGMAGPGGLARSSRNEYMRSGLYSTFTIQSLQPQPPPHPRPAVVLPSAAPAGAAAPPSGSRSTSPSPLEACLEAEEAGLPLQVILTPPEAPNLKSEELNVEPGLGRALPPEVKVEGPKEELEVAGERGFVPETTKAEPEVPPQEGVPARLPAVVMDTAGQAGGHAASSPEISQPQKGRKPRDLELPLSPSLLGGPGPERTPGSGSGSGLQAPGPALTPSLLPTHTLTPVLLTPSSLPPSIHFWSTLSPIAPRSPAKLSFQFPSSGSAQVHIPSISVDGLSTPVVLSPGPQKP
# Method in brief: as §1
# [3] = target: T3, ERG (Homo sapiens, UniProt P11308 1-479); conditions: protein: recombinant; tags: N-terminal GST; dsDNA, one strand shown
# T3 sequence: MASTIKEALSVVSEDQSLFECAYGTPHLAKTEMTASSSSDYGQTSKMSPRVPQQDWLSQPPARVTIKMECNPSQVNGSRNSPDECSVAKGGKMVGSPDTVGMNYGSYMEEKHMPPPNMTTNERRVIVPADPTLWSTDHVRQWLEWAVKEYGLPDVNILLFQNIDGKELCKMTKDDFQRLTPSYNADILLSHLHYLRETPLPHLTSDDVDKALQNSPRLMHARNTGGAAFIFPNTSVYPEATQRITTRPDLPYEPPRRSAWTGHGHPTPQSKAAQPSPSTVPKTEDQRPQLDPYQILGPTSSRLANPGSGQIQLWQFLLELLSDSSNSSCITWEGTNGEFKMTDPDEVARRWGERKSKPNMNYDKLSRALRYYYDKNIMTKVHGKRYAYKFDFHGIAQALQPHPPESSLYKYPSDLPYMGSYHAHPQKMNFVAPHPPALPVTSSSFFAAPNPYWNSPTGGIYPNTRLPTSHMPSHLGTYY
# Method in brief: as §1
# [4] = target: ELF1 (Homo sapiens, UniProt P32519 1-619); conditions: protein: recombinant; tags: N-terminal GST; dsDNA, one strand shown
# ELF1, sequence (P32519 whole entry): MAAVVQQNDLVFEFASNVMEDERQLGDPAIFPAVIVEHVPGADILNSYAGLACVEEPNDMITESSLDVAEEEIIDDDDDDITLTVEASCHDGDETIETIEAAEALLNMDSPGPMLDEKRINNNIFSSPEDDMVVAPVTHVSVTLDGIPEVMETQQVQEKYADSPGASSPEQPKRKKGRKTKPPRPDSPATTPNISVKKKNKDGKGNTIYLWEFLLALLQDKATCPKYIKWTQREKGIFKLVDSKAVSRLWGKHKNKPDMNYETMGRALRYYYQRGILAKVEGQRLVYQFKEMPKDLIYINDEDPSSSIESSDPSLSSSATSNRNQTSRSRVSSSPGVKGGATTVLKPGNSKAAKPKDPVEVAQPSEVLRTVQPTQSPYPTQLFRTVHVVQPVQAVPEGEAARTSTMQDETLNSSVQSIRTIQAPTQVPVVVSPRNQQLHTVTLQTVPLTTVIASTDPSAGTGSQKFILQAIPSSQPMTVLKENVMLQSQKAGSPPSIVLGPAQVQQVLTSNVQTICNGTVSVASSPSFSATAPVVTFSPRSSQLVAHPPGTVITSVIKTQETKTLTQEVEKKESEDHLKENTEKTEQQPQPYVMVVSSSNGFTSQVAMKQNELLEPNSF
# Method in brief: as §1
# [5] = target: T4, EHF (Homo sapiens, UniProt Q9NZC4 1-300); conditions: protein: recombinant; tags: N-terminal GST; dsDNA, one strand shown
# T4 sequence: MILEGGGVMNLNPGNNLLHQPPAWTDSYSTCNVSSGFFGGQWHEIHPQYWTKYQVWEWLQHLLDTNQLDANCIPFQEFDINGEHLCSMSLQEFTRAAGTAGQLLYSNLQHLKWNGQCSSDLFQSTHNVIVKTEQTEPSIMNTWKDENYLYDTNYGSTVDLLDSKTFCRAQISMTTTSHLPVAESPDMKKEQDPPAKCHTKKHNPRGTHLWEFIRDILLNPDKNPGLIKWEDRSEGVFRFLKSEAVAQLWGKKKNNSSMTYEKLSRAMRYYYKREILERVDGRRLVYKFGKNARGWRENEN
# Method in brief: as §1
# [6] = target: SPI1 (Homo sapiens, UniProt P17947 1-270); conditions: protein: recombinant; tags: N-terminal GST; dsDNA, one strand shown
# Method in brief: as §1
# [7] = target: SPIB (Homo sapiens, UniProt Q01892 1-262); conditions: protein: recombinant; tags: N-terminal GST; dsDNA, one strand shown
# SPIB, sequence (Q01892 whole entry): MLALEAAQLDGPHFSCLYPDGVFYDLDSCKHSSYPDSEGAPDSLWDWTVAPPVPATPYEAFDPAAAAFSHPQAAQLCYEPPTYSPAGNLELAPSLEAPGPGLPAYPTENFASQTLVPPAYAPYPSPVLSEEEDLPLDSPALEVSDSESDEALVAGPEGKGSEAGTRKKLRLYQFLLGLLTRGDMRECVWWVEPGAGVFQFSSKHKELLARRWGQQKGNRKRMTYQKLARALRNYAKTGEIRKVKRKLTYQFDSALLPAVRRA
# Method in brief: as §1
# [8] = target: T5, ELK3 (Homo sapiens, UniProt P41970 1-407); conditions: protein: recombinant; tags: N-terminal GST; dsDNA, one strand shown
# T5 sequence: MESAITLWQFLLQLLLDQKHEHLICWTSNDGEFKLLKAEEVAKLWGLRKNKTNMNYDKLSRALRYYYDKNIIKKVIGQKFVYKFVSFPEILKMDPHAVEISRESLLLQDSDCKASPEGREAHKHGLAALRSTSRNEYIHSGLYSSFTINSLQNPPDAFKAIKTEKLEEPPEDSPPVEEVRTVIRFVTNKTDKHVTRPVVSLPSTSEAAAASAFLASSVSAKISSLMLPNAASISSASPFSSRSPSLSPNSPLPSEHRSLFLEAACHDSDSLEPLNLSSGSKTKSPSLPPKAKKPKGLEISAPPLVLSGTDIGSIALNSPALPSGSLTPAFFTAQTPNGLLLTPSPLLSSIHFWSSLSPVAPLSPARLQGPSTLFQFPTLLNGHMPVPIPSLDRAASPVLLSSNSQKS
# Method in brief: as §1
# [9] = target: ETV5 (Homo sapiens, UniProt P41161 1-510); conditions: protein: recombinant; tags: N-terminal GST; dsDNA, one strand shown
# ETV5, sequence (P41161 whole entry): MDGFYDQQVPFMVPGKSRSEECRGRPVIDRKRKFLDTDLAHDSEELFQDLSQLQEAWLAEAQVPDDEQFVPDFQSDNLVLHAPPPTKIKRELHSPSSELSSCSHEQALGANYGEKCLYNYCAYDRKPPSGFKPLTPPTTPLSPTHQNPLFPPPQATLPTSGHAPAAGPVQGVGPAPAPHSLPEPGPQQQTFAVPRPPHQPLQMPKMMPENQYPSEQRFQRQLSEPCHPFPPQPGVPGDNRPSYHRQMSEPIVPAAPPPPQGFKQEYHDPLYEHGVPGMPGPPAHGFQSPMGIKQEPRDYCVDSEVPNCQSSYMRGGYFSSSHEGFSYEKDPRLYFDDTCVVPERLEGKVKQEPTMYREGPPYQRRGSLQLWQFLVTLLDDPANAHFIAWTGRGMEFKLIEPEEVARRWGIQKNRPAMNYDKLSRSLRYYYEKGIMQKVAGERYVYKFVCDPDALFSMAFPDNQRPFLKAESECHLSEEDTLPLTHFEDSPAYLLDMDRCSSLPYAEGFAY
# Method in brief: as §1
# [10] = target: HSF1 (Homo sapiens, UniProt Q00613 1-529); conditions: protein: recombinant; tags: N-terminal GST; chain copies: 3; dsDNA, one strand shown
# HSF1, sequence (Q00613 whole entry): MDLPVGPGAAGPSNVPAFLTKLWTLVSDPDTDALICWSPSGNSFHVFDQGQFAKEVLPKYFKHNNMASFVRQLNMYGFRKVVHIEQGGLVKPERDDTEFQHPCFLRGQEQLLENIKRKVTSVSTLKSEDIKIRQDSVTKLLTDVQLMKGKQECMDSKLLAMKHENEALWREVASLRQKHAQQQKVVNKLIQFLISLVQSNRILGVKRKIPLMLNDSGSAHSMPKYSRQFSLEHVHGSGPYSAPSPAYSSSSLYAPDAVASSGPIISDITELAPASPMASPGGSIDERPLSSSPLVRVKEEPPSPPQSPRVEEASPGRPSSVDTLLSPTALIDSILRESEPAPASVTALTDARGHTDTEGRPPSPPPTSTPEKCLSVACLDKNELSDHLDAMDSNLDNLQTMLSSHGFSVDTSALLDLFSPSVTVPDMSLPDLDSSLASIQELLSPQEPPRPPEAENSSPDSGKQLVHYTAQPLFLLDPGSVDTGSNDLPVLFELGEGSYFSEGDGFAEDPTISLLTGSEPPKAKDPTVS
# Method in brief: as §1
# [11] = target: T6, SPIC (Homo sapiens, UniProt Q8N5J4 1-248); conditions: protein: recombinant; tags: N-terminal GST; dsDNA, one strand shown
# T6 sequence: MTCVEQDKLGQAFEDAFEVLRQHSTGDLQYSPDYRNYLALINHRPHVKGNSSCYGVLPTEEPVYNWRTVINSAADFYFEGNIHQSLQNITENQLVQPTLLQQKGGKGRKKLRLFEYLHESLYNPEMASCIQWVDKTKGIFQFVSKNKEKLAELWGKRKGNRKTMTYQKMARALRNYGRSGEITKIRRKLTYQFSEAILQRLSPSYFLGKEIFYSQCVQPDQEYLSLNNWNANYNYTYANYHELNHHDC
# Method in brief: as §1
# [12] = target: T7, ELK4 (Homo sapiens, UniProt P28324-2 1-405); conditions: protein: recombinant; tags: N-terminal GST; dsDNA, one strand shown
# T7 sequence: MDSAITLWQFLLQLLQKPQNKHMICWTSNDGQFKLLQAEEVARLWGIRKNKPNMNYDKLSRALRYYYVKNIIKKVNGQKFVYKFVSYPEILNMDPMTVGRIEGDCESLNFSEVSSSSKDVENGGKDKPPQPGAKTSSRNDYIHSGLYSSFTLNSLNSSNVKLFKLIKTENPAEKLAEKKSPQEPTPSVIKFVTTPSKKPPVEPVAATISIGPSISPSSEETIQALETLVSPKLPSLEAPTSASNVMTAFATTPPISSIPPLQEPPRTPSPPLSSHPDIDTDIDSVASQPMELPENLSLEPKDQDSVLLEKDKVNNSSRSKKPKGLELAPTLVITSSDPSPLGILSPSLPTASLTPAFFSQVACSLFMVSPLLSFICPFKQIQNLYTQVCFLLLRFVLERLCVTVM
# Method in brief: as §1
# [13] = target: T8, ETV2 (Homo sapiens, UniProt O00321 1-342); conditions: protein: recombinant; tags: N-terminal GST; dsDNA, one strand shown
# T8 sequence: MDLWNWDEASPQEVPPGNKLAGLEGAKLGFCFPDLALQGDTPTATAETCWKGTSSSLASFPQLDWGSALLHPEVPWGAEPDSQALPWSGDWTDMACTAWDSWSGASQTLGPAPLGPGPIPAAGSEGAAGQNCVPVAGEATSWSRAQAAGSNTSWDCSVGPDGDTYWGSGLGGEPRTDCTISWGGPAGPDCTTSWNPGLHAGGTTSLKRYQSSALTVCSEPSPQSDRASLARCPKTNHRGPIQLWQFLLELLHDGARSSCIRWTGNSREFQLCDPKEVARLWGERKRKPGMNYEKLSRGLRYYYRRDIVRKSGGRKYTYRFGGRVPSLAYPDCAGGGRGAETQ
# Method in brief: as §1
# [14] = target: CRX (Homo sapiens, UniProt O43186 1-299); conditions: protein: recombinant; tags: N-terminal GST; dsDNA, one strand shown
# CRX, sequence (O43186 whole entry): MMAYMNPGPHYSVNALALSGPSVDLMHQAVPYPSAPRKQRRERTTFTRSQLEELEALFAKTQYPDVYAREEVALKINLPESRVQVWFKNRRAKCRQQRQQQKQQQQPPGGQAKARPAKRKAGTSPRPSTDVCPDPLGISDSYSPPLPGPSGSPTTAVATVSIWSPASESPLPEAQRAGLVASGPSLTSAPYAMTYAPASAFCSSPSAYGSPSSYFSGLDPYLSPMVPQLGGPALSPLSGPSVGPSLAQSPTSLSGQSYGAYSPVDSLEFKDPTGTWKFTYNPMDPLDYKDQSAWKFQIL
# Method in brief: as §1
# [15] = target: ETV1 (Homo sapiens, UniProt P50549 1-477); conditions: protein: recombinant; tags: N-terminal GST; dsDNA, one strand shown
# ETV1, sequence (P50549 whole entry): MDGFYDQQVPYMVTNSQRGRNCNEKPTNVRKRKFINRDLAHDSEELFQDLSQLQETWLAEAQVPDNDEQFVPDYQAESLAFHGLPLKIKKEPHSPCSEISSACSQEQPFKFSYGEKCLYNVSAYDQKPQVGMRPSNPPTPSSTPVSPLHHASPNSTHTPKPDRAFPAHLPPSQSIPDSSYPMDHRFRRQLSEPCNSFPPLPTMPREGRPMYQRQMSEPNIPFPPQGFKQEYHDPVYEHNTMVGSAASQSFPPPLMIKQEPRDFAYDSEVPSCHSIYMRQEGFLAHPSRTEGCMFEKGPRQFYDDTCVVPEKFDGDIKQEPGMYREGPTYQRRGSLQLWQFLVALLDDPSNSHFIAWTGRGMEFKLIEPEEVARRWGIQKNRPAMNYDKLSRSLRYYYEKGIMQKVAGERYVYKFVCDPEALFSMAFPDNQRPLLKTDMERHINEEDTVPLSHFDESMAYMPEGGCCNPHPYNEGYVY
# Method in brief: as §1
# [16] = target: T9, FEV (Homo sapiens, UniProt Q99581 1-238); conditions: protein: recombinant; tags: N-terminal GST; dsDNA, one strand shown
# T9 sequence: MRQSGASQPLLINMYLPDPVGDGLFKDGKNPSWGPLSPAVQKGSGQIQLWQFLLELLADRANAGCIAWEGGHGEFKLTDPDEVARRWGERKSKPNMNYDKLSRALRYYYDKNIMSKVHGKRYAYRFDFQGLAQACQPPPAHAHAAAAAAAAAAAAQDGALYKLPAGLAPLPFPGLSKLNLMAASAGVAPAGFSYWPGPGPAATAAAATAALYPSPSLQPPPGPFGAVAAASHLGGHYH
# Method in brief: as §1
# [17] = target: ELF4 (Homo sapiens, UniProt Q99607 1-663); conditions: protein: recombinant; tags: N-terminal GST; dsDNA, one strand shown
# ELF4, sequence (Q99607 whole entry): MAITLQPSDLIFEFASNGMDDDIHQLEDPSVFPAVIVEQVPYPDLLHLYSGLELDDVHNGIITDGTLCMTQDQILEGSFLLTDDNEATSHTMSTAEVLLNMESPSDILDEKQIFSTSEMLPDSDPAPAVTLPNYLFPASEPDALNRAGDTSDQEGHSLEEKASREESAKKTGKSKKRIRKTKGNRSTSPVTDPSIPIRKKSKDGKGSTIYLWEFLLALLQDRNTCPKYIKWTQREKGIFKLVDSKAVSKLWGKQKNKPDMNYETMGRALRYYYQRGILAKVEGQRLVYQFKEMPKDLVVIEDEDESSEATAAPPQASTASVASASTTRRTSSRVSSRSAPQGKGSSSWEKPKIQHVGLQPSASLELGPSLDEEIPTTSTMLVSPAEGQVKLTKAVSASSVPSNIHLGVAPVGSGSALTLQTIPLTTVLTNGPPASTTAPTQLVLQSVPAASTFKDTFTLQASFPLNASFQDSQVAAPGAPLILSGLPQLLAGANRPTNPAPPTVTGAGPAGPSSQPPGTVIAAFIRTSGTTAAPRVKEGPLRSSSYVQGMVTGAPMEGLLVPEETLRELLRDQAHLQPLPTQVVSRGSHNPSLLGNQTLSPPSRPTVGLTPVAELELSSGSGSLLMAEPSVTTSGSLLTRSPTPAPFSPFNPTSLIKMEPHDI
# Method in brief: as §1
# [18] = target: T10, ELF3 (Homo sapiens, UniProt P78545 1-371); conditions: protein: recombinant; tags: N-terminal GST; dsDNA, one strand shown
# T10 sequence: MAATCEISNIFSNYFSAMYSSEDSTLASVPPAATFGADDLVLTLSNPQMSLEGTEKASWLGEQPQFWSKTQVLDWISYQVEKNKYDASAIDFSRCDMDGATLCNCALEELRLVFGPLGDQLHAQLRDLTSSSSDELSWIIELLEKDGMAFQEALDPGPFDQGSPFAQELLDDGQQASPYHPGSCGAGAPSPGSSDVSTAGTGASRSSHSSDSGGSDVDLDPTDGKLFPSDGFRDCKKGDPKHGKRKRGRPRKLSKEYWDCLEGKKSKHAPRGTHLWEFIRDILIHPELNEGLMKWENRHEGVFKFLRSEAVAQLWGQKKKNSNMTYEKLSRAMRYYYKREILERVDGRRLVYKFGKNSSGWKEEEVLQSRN
# Method in brief: as §1
Sequence,binding signal [1],binding signal [2],binding signal [3],binding signal [4],binding signal [5],binding signal [6],binding signal [7],binding signal [8],binding signal [9],binding signal [10],binding signal [11],binding signal [12],binding signal [13],binding signal [14],binding signal [15],binding signal [16],binding signal [17],binding signal [18]
GAATTA,"1.09 fold enrichment (6-mer frequency, TF over GST control)","1.05 fold enrichment (6-mer frequency, TF over GST control)","1.01 fold enrichment (6-mer frequency, TF over GST control)","1.04 fold enrichment (6-mer frequency, TF over GST control)","1.12 fold enrichment (6-mer frequency, TF over GST control)","1.07 fold enrichment (6-mer frequency, TF over GST control)","1.02 fold enrichment (6-mer frequency, TF over GST control)","1.12 fold enrichment (6-mer frequency, TF over GST control)","1.01 fold enrichment (6-mer frequency, TF over GST control)","1.72 fold enrichment (6-mer frequency, TF over GST control)","1.12 fold enrichment (6-mer frequency, TF over GST control)","1.09 fold enrichment (6-mer frequency, TF over GST control)","1.02 fold enrichment (6-mer frequency, TF over GST control)","2.39 fold enrichment (6-mer frequency, TF over GST control)","1.08 fold enrichment (6-mer frequency, TF over GST control)",,,
GGAACA,"1.06 fold enrichment (6-mer frequency, TF over GST control)","1.09 fold enrichment (6-mer frequency, TF over GST control)","1.16 fold enrichment (6-mer frequency, TF over GST control)","1.02 fold enrichment (6-mer frequency, TF over GST control)","1.12 fold enrichment (6-mer frequency, TF over GST control)","1.15 fold enrichment (6-mer frequency, TF over GST control)","1.18 fold enrichment (6-mer frequency, TF over GST control)","1.12 fold enrichment (6-mer frequency, TF over GST control)","1.16 fold enrichment (6-mer frequency, TF over GST control)","1.32 fold enrichment (6-mer frequency, TF over GST control)","1.1 fold enrichment (6-mer frequency, TF over GST control)",,"1.11 fold enrichment (6-mer frequency, TF over GST control)",,"1.08 fold enrichment (6-mer frequency, TF over GST control)","1.01 fold enrichment (6-mer frequency, TF over GST control)","1 fold enrichment (6-mer frequency, TF over GST control)","1.09 fold enrichment (6-mer frequency, TF over GST control)"
